Records with an inconclusive call do not appear. Calls of active or inactive are those of the source. Unless noted, calls follow the shape of the dose curve; as a rule, active = well fitted curve in the direction sought with a large enough effect in the repeat runs; inconclusive = weak or mixed curves; inactive = no such curve, though single readings can be large; an effect the other way counts as inactive or inconclusive.
Columns and labels:
[1] = A CellTox Green Cytotoxicity Assay to monitor cytotoxicity in HEK293 cells - 16 hour (AID 1224888); also: nearly all actives have a fitted effect of over 35% in size
In short: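 Dead-cell fluorescence measured kinetically: asymmetric cyanine dye, HEK293, 600 cells/well, 5 h settle, 23 nL cpd/DMSO, 37 C, reads 0–40 h every 8 h.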

[2] = qHTS RealTime-Glo MT Cell Viability Assay in HepG2 cells - 0 hour (AID 1224889); also: nearly all actives have a fitted effect of over 50% in size
In short: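 Luminescence read-out: viable HepG2 cells reduce a prosubstrate to a NanoLuc substrate, giving a signal proportional to live cell number. Reads taken at 0, 8, 16, 24, 32 and 40 h of compound exposure at 37 C.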

[3] = A CellTox Green Cytotoxicity Assay to monitor cytotoxicity in HepG2 cells - 8 hour (AID 1224890); also: nearly all actives have a fitted effect of over 45% in size
In short: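 First, HepG2 cells (600/well) mixed with reagent were plated; second, after 5 h at 37 C they received compounds via pintool; third, fluorescence was measured at 0 h through 40 h at 8 h intervals.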

[4] = qHTS assay to identify small molecule antagonists of the estrogen receptor alpha (ER-alpha) signaling pathway using the BG1 cell line in the presence of 0.1 nM 17-beta-estradiol - cell viability counter screen (AID 1259241); also: nearly all actives have a fitted effect of over 40% in size
In short: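 VM7Luc4E2 cells (endogenous ER-alpha, 4×ERE-luciferase), hormone-starved 5 days in charcoal-stripped FBS, were treated with compounds plus 0.1 nM 17beta-estradiol for 22 hr at 37C; viability read in same wells as CellTiter-Fluor live-cell protease fluorescence.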

[5] = qHTS assay to identify small molecule antagonists of the androgen receptor (AR) signaling pathway using the MDA cell line in the presence of 0.5 nM R1881 - cell viability counter screen (AID 1259242); also: nearly all actives have a fitted effect of over 45% in size
In short: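 qHTS format. MDA-kb2 (MMTV-luc, AR/GR responsive) + cpd + 0.5 nM R1881 final, 16 hr 37C/0% CO2 → CellTiter-Fluor 30 min → fluorescence intensity.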

[6] = target: Estrogen receptor (Homo sapiens) (UniProt P03372); assay: qHTS assay to identify small molecule antagonists of the estrogen receptor alpha (ER-alpha) signaling pathway using the BG1 cell line in the presence of 0.1 nM 17-beta-estradiol (AID 1259244); also: nearly all actives have a fitted effect of over 50% in size
In short: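 Reporter is a stably transfected luciferase under four estrogen responsive elements in VM7Luc4E2 cells expressing native full-length ER-alpha; inhibition of 0.1 nM (final) 17beta-estradiol-driven signal over 22 h is read by luminescence.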

[7] = qHTS assay to identify small molecule HDAC inhibitors (AID 1259364);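 also: wild-type HCT-116 cells with endogenous class I/II HDAC activity; top concentration of the series differs between compounds; nearly all actives have a fitted effect of over 45% in size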
In short: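 Quantitative high-throughput format: overnight-seeded HCT-116 cells got compounds for 2 hr at 37C; HDAC-Glo I/II reagent added, 30 min RT, luminescence measured.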

[8] = qHTS assay to identify small molecule HDAC inhibitors - cell viability counter screen (AID 1259365); also: series mostly up to about 92 µM; nearly all actives have a fitted effect of over 50% in size
In short: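 Wild-type HCT-116 cells were seeded at 1,500 per well, incubated overnight at 37 C, then exposed to compounds in DMSO for 2hr. Viability was read by CellTiter-Glo luminescence after 30min at room temperature.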

[9] = qHTS assay to identify small molecule phospholipidosis (PLD) inducers (AID 1259344; active = well fitted curve in the direction sought with a large enough effect; an effect the other way counts as inactive or inconclusive)
In short: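 Image-based: LipidTOX Red pit count/intensity per well and per cell; HepG2, 24 h compound at 37 C, PFA fixation, Hoechst counterstain.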
% is scaled to controls: 0 for no effect and ±100 for the full control effect.

Estrogen receptor (Homo sapiens), sequence (P03372 whole entry, looked up): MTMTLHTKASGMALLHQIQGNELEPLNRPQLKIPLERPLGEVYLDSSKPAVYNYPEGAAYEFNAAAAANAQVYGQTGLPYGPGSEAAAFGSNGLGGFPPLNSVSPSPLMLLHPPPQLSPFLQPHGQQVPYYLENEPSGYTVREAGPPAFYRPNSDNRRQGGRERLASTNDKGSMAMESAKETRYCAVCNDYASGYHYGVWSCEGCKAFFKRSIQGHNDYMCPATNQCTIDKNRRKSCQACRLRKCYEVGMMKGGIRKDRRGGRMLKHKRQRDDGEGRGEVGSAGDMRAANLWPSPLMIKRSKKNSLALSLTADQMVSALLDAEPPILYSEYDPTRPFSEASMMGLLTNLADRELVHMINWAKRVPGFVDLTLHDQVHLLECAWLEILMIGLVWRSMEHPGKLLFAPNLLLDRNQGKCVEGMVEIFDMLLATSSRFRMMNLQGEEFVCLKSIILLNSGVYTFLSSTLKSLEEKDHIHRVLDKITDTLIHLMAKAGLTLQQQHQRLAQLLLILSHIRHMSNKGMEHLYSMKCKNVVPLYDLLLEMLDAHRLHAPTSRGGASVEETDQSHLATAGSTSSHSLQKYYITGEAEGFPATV

Cc1ccc(Br)cc1
inactive: Potency [1] | Potency [2] | Potency [3] | outcome [4] | outcome [5] | outcome [6] | Potency [7] | outcome [8]

CCCCCCCCCCCCCCCC(=O)OC
inactive: activity change [1] 0.239% [at 15.8 µM, hits give high values] | activity change, negative = cytotoxicity [2] -16.3% [at 15.8 µM] | cytotoxicity increase [3] -16.6% [at 15.8 µM] | activity change, negative = cytotoxicity [4] 6.9% [at 19 µM] | viability change, negative = cytotoxic [5] 3.68% [at 19 µM] | activity change, negative = inhibition [6] -4.11% [at 19 µM] | activity change, negative = inhibition [7] 2.36% [at 19 µM] | activity change, negative = cytotoxicity [8] -1.77% [at 19 µM]

CC(C)(O)CCCC1=CCC(C=O)CC1 (stereo not drawn)
inactive: Potency [1] | Potency [2] | Potency [3] | outcome [4] | outcome [5] | outcome [6] | Potency [7] | outcome [8]

O=S(=O)(O)c1ccc(Cl)cc1
inactive: Potency [1] | Potency [2] | Potency [3] | outcome [4] | outcome [5] | outcome [6] | Potency [7] | outcome [8]

CCOC(=O)CN1CCCC1=O
inactive: Potency [1] | Potency [2] | Potency [3] | outcome [4] | outcome [5] | outcome [6] | Potency [7] | outcome [8]

CCCCN=C(N)N=C(N)N
inactive: Potency [1] | Potency [2] | Potency [3] | outcome [4] | outcome [5] | Potency [9] | Potency [7] | outcome [8]

CCCCN1C(=O)c2ccccc2C1=O
inactive: Potency [1] | Potency [2] | Potency [3] | outcome [4] | outcome [5] | outcome [6] | Potency [7] | outcome [8]

C=CC(=O)OCC[N+](C)(C)C
inactive: Potency [1] | Potency [2] | Potency [3] | outcome [4] | outcome [5] | outcome [6] | Potency [7] | outcome [8]

CO/N=C(\C(=O)O)c1csc(NC(=O)CCl)n1
inactive: Potency [1] | Potency [2] | Potency [3] | outcome [4] | outcome [5] | outcome [6] | Potency [7] | outcome [8]

O=C(CCBr)N1CCN(C(=O)CCBr)CC1
inactive: Potency [1] | Potency [2] | Potency [3] | outcome [4] | outcome [5] | Potency [9] | Potency [7] | outcome [8]

CN(C)c1ccncc1
inactive: Potency [1] | Potency [2] | Potency [3] | outcome [4] | outcome [5] | outcome [6] | Potency [7] | outcome [8]
